Conditions in all cases: concentration: 10 µM; 24 h
The test system of experiment [1] is HCC1569. The experiment in a line: cell number relative to DMSO (% of DMSO); higher = more cells (less growth inhibition / toxicity). In a few lines:
(§1)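 Using 384-well plates with 800 cells per well in RPMI plus 10% FBS, HCC1569 and TDF cells were exposed to compounds at 10 µM, in triplicate, for 24 h at 37 °C. Imaging of six fields per well at ×10 followed H1.0 and DAPI staining. The reported quantity, H1.0 nuclear intensity or cell number, is a median of replicates given as percent of the plate control, and HCC1569 values were smoothed for positional effects.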

Experiment [2] has as its system TDF. The experiment is described as above. In a few lines: as §1
The test system of experiment [3] is TDF. As to the kind of experiment: H1.0 immunofluorescence intensity relative to DMSO (% of DMSO); higher = stronger H1.0 induction, active = 120 or more. In outline:
as §1

The subject of experiment [4] is HCC1569. As to the kind of experiment: H1.0 immunofluorescence intensity relative to DMSO (% of DMSO); higher = stronger H1.0 induction, active = 140 or more. In outline: as §1

± gives the standard deviation of the averaged measurements.
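Throughout, for H1.0 immunofluorescence intensity relative to DMSO: TDF is a line of transformed human dermal fibroblasts of mesenchymal origin.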
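Throughout, for cell number relative to DMSO: TDF denotes transformed human dermal fibroblasts of mesenchymal origin.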

With `COC(=O)c1c(-c2cc(OC)c(OC)c(OC)c2)c2ccnc(OCc3ncccn3)c2c(=O)n1Cc1ccnc(C)c1.Cl`, the figures for the cell number in the experiment with HCC1569 [1] and in the experiment on TDF [2] were 100 and 110, respectively. Moreover, the H1.0 immunofluorescence intensity in the experiment with TDF [3] is 94.3 (inactive); in the experiment on HCC1569 [4], 95.2 (inactive).

For the compound `COc1cc(NS(C)(=O)=O)ccc1Nc1c2ccccc2nc2ccccc12.Cl` [Amsacrine hydrochloride], the cell number in the experiment with HCC1569 [1] came to 67.8; with TDF [2], 32.3. Further, the H1.0 immunofluorescence intensity in the experiment on TDF [3] is 152 (active); with HCC1569 [4], 113 (inactive).

As to `O=C([O-])CCC(NC(=O)c1ccccc1C(=O)[O-])C(=O)[O-].[Na+].[Na+].[Na+]` [Phthalamoyl-L-glutamic acid trisodium], the figures for the cell number with HCC1569 [1] and with TDF [2] were 61.8 and 103, respectively. In addition, the H1.0 immunofluorescence intensity in the experiment on TDF [3] is 89.2 (inactive); in the experiment on HCC1569 [4], 170 (active).

Regarding `NC(N)=NC(=O)c1nc(Cl)c(N2CCCCCC2)nc1N` [5-(N,N-hexamethylene)amiloride], the figures for the cell number in the experiment on HCC1569 [1] and in the experiment with TDF [2] were 96 and 85.1, respectively. The H1.0 immunofluorescence intensity with TDF [3] is 113 (inactive); in the experiment on HCC1569 [4], 100 (inactive).

On to `CN(CCOc1ccc(CC(Nc2ccccc2C(=O)c2ccccc2)C(=O)O)cc1)c1ccccn1` (stereo not drawn), for which the cell number with HCC1569 [1] amounted to 102; in the experiment with TDF [2] it was 104. The values for the H1.0 immunofluorescence intensity with TDF [3] and with HCC1569 [4] were 92.6 (inactive) and 88.2 (inactive), respectively.

With `C[N+](C)(C)CC=O.[Cl-]` [Betaine aldehyde chloride], the results for the cell number with HCC1569 [1] and with TDF [2] were 104 and 115, respectively. In addition, the H1.0 immunofluorescence intensity in the experiment with TDF [3] was 94.6 (inactive); with HCC1569 [4], 83.1 (inactive).

Take `O=c1[nH]c(=O)n(C2CC(O)C(CO)O2)cc1Br` (stereo not drawn) [5-Bromo-2'-deoxyuridine]: the cell number with HCC1569 [1] came to 99; in the experiment with TDF [2] it was 106. For the same compound, the values for the H1.0 immunofluorescence intensity in the experiment on TDF [3] and with HCC1569 [4] were 95.7 (inactive) and 105 (inactive), respectively.

In the case of `Cl.Cl.OCCN1CCN(CCCN2c3ccccc3Sc3ccc(C(F)(F)F)cc32)CC1` [Fluphenazine.2HCl], the cell number with HCC1569 [1] was determined as 95.6; with TDF [2], 107. Further, the H1.0 immunofluorescence intensity in the experiment on TDF [3] is 101 (inactive); with HCC1569 [4] it was 116 (inactive).

Consider `CCCCCCCC(=O)c1c(O)cc(O)cc1CC(=O)OCC` [ethyl (3,5-dihydroxy-2-octanoylphenyl)acetate], for which the figures for the cell number in the experiment on HCC1569 [1] and with TDF [2] were 104 and 106, respectively. For the same compound, the H1.0 immunofluorescence intensity with TDF [3] is 96.7 (inactive); in the experiment on HCC1569 [4], 121 (inactive).

As for `Cc1c(O)cc2c(c1C)OC(C)(CCCC(C)CCCC(C)CCCC(C)C)CC2` [D-γ-Tocopherol], the cell number in the experiment with HCC1569 [1] was 100; with TDF [2], 98.7. Besides, the H1.0 immunofluorescence intensity in the experiment on TDF [3] is 98.5 (inactive); in the experiment with HCC1569 [4], 102 (inactive).

As to `Nc1[nH]nc2nc3ccccc3nc12` [Cdk1/5 Inhibitor], the values for the cell number with HCC1569 [1] and in the experiment with TDF [2] were 99.6 and 95.2, respectively. For the same compound, the figures for the H1.0 immunofluorescence intensity with TDF [3] and in the experiment on HCC1569 [4] were 104 (inactive) and 113 (inactive), respectively.

Consider `Cl.NC12CC3CC(CC(C3)C1)C2` [Amantadine.HCl], for which the cell number in the experiment with HCC1569 [1] and with TDF [2] was 103 in each case. In addition, the H1.0 immunofluorescence intensity with TDF [3] was 92.2 (inactive); with HCC1569 [4], 99 (inactive).

On to `O=Cc1c2[nH]c3ccccc3c2cc2[nH]c3ccccc3c12` [6-Formylindolo [3,2-B] carbazole], for which the cell number in the experiment on HCC1569 [1] turned out to be 101; with TDF [2], 99. Moreover, the H1.0 immunofluorescence intensity with TDF [3] is 91.4 (inactive); with HCC1569 [4], 100 (inactive).

As to `COc1cc2c(cc1OC)C(=O)C(CC1CCN(Cc3ccccc3)CC1)C2.Cl.Cl` (stereo not drawn) [Donepezil.HCl], the cell number turned out to be 101 in the experiment with HCC1569 [1] and 114 in the experiment with TDF [2]. Moreover, the H1.0 immunofluorescence intensity in the experiment on TDF [3] was 95.8 (inactive); in the experiment with HCC1569 [4] it was 105 (inactive).

With `N[C@H](C(=O)O)c1cc(O)cc(O)c1` [(S)-3,5-Dihydroxyphenylglycine], the values for the cell number in the experiment on HCC1569 [1] and in the experiment on TDF [2] were 101 and 105, respectively. The values for the H1.0 immunofluorescence intensity in the experiment on TDF [3] and in the experiment with HCC1569 [4] were 96.4 (inactive) and 97.4 (inactive), respectively.

Turning to `CC12C=CC(=O)C=C1CCC1C2C(=O)CC2(C)C1CCC2(O)C(=O)CO` (stereo not drawn) [Prednisone], the cell number worked out at 101 in the experiment on HCC1569 [1] and 106 with TDF [2]. In addition, the figures for the H1.0 immunofluorescence intensity in the experiment on TDF [3] and with HCC1569 [4] were 86.2 (inactive) and 122 (inactive), respectively.

With `COc1cc2nc(N(C)CCCNC(=O)C3CCCO3)nc(N)c2cc1OC` (stereo not drawn) [Alfuzosin], the cell number in the experiment on HCC1569 [1] turned out to be 99.7; in the experiment on TDF [2], 96.5. For the same compound, the values for the H1.0 immunofluorescence intensity in the experiment on TDF [3] and in the experiment on HCC1569 [4] were 97.7 (inactive) and 102 (inactive), respectively.

For `O=C(O)c1cccnc1Nc1cccc(C(F)(F)F)c1` [Niflumic acid], the cell number was found to be 98.8 ± 5.9 with HCC1569 [1] and 95.2 ± 23 in the experiment on TDF [2]. In addition, the H1.0 immunofluorescence intensity in the experiment with TDF [3] is 97.7 (inactive); in the experiment with HCC1569 [4], 101 (inactive).

Regarding `O=C(Nc1cccc(C(F)(F)F)c1)Nc1cc(S(=O)(=O)NC2CC2)ccc1-c1ccsc1`, the values for the cell number with HCC1569 [1] and in the experiment on TDF [2] were 91.2 and 89.5, respectively. Also, the H1.0 immunofluorescence intensity in the experiment with TDF [3] is 94.6 (inactive); in the experiment with HCC1569 [4] it was 130 (inactive).

On to `CC(CCC(=O)NCCS(=O)(=O)O)C1CCC2C3C(O)CC4CC(O)CCC4(C)C3CC(O)C12C` (stereo not drawn) [Taurocholic acid], for which the figures for the cell number in the experiment with HCC1569 [1] and in the experiment with TDF [2] were 101 and 104, respectively. For the same compound, the H1.0 immunofluorescence intensity with TDF [3] was 97.8 (inactive); in the experiment on HCC1569 [4], 111 (inactive).

For the compound `Cl.OCC1NCC(O)C(O)C1O` (stereo not drawn) [1-Deoxynojirimycin hydrochloride], the cell number in the experiment with HCC1569 [1] stood at 97.8; in the experiment on TDF [2] it was 106. Besides, the H1.0 immunofluorescence intensity is 85.2 (inactive) with TDF [3] and 91.8 (inactive) with HCC1569 [4].

Regarding `COC(=O)C1C(O)CCC2CN3CCc4c([nH]c5ccccc45)C3CC21.Cl` (stereo not drawn) [Rauwolscine], the figures for the cell number in the experiment with HCC1569 [1] and in the experiment with TDF [2] were 103 and 99.5, respectively. For the same compound, the H1.0 immunofluorescence intensity was 95.5 (inactive) in the experiment on TDF [3] and 95.6 (inactive) in the experiment on HCC1569 [4].

For the origin of these results see the supplement of paper PMC7156485.
